According to PubChem BioAssay AID651593 (National Center for Advancing Translational Sciences (NCATS), 2012):
Values joined by “and” are separate entries in the source; they are usually repeats but may differ in a detail not shown here. Equal entries are not always repeated. Hit rate of the full screen: of about 1,100 compounds, about 860 (78%) were called active. Roughly 19% stayed inconclusive and do not appear here. Calls follow the shape of the dose curve; as a rule, active = well fitted activation curve with a large enough effect; inconclusive = small, poorly fitted or top-dose-only effect; inactive = flat fitted curve, though single readings scatter. So high a share suggests a set chosen from earlier hits. Some of the results follow.

Test: qHTS of Nrf2 Activators: Hit Validation in Primary Assay; also: nearly all actives have a fitted effect of over 70% in size; as to activation: 0% is about no effect
Settings: Nrf2/ARE reporter cell assay; Potency: activation; series mostly up to 46.1 µM; activation: at the top concentration
In short: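 Luminescence from Steady-Glo lysis reagent, read after 30 min, reported ARE-luciferase activity in AREc32_fluc stable cells. Compounds were tested at several concentrations, incubated 24 h at 37 °C with 5% CO2 following overnight seeding.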
Potency is read from the fitted curve at half-maximal effect.

Potency, active:
CS(=O)(=O)c1nc(S(=O)(=O)c2ccc(Cl)cc2)c(N2CCN(CCO)CC2)s1 8.2 µM, Cc1cc(Br)cn2c(Cc3ccccc3)c(-c3ccco3)nc12 16.4 µM, COc1cc(C=C2Cc3ccccc3C2=O)cc(OC)c1OC 9.2 µM, Cc1c(Cl)cccc1N=c1c([N+](=O)[O-])nn(-c2ccccc2)n1O 2.31 µM, Cc1cc(-c2cccs2)nc(-n2cccc2)n1 5.17 µM, Cc1nc(-c2ccccn2)sc1C(=O)Nc1ccc(F)cc1 2.31 µM, COc1ccc(-c2nnc3c4ccccc4c(C)nn23)cc1 3.66 µM, O=C(Nc1nc2c(ccc3ccccc32)s1)c1ccco1 1.16 µM, CN(C)c1oc(/C=C/c2ccccc2)nc1C#N 3.26 µM, CSc1nsc(SC)c1NC(=O)Nc1ccccn1 5.17 µM, C/C(=N\Nc1ccccn1)c1cccs1 14.6 µM, CS(=O)(=O)c1nc(S(=O)(=O)c2ccc(Cl)cc2)c(N2CCC3(CC2)OCCO3)s1 9.2 µM, O=[N+]([O-])c1ccc(SCc2ccco2)cc1N1CCOCC1 2.31 µM, CC(=O)Nc1nc2cccc([N+](=O)[O-])c2s1 1.84 µM, COC(=O)c1scc(C)c1NC(=O)c1ccc(Cl)cc1 3.66 µM, COc1ccc(Cl)cc1NC(=O)CSc1c2c(nc3ccccc13)CCC2 18.4 µM, c1cncc(-c2noc(-c3cccc4ccccc34)n2)c1 1.16 µM, NC(=O)c1c(NC(=O)c2ccco2)sc2c1CCC2 2.59 µM, O=[N+]([O-])c1cccc2ccc(/C=C/c3cccc(Br)c3)nc12 1.84 µM, CCN1C(=O)/C(=C\c2ccco2)C(C(=O)OC)=C1C 3.26 µM, COc1ccc(OC)c(NC(=O)C(C#N)=Cc2ccco2)c1 6.51 µM, Cc1ccsc1-c1ccnc(-n2cccc2)n1 11.6 µM, NC(=O)c1ccsc1NC(=O)COC(=O)[C@@H]1CCCN1C(=O)c1cccs1 6.51 µM, O=C(/C=C/c1ccco1)Nc1cccnc1Cl 1.46 µM, COc1ccccc1NC(=O)c1ccc(Cl)c(S(=O)(=O)NCc2ccco2)c1 10.3 µM, COC(=O)c1sccc1NC(=O)c1cccc(OC)c1 7.31 µM, CC(=O)c1sc2nc(-c3cccs3)cc(C(F)(F)F)c2c1N 2.59 µM, O=C1C2C(C(=O)N1/N=C/c1ccc([N+](=O)[O-])o1)C1C=CC2C12CC2 (configuration not stated) 18.4 µM, COc1ccc(N2CCCC2)c(NC(=O)c2ccc([N+](=O)[O-])o2)c1 6.51 µM, C/C(=N\NC(=O)c1cccc(Br)c1)c1ccccn1 4.61 µM, C[C@H]1CCC[C@]2(C)C[C@H]3OC(=O)C(CN4CCCCCC4)[C@H]3C=C12 (some centres not stated) 5.8 µM, Cc1cc(C)n(-c2nc3ccccc3c(=O)n2OCc2ccc(F)cc2)n1 1.84 µM, COc1ccc(NC(=O)c2cc(-c3ccco3)on2)c(OC)c1 2.31 µM, O=C(Nc1cccnc1)C1(F)C(F)(F)C(F)(F)C(F)(F)C(F)(F)C1(F)F 14.6 µM, Cc1ccccc1OCC(=O)Nc1ccccc1CO 6.51 µM, COC(=O)C(=C/C=C/c1ccco1)C(=O)OC 9.2 µM, O=C(NC(=S)Nc1nc(-c2ccccc2)cs1)c1cccs1 3.66 µM, CS(=O)(=O)Cc1nc2ccccc2oc1=O 20.6 µM, [O-][n+]1onc2c3cc(-c4ccccc4)nnc3ccc21 8.2 µM, O=C(Nc1nnc(-c2cccs2)s1)C1CC1 9.2 µM, Cc1ccc(N=C/C(C(=O)C(F)(F)F)=C(\O)c2ccco2)cc1Cl 7.31 µM, COc1ccc(OC)c(C(=O)Nc2c(O)ccc3ccccc23)c1 5.8 µM, Cc1ccc(Cc2c(-c3ccco3)nc3c4ccccc4ccn23)cc1 8.2 µM, N/C(=N\OC(=O)/C=C/c1ccccc1)c1cccnc1 20.6 µM, COc1ccccc1CNC(=O)COC(=O)c1cc(-c2ccco2)nc2ccccc12 9.2 µM, CCOC(=O)c1cnc(-c2ccccc2)nc1-c1ccccc1 9.2 µM, O=C(N=Nc1c(O)[nH]c2ccc(Br)cc12)c1ccco1 3.26 µM, COc1ccc(C(C#N)=C2C=CC(=NO)C=C2)cc1 1.3 µM, O=C(/C=C/c1ccco1)Nc1ccc2nn(-c3ccccc3)nc2c1 7.31 µM, CCn1c(NC(=O)c2ccccc2)nc2ccccc21 3.66 µM, COC(=O)c1ccccc1NC(=O)c1cccs1 14.6 µM, COc1ncccc1-c1cc2nc(NCCNC(C)=O)n(C)c(=O)c2s1 2.59 µM, FC(F)(F)c1cc(-c2ccco2)nc(NCc2ccco2)n1 11.6 µM, O=[N+]([O-])c1cccc(/C=C/c2ccccn2)c1 4.61 µM, CCc1c(C)sc(NC(=O)c2ccco2)c1C#N 7.31 µM, O=C(/C=C/c1ccco1)Nc1ccc(Cl)c(-c2nc3cc(Cl)ccc3o2)c1 1.16 µM, COc1cc(OC)c(NC(=O)c2ccco2)cc1Cl 13 µM, O=C(NC(=S)Nc1cnc2ccccc2c1)c1ccccc1 2.59 µM, O=C(Nc1cnc2ccccc2c1)c1ccco1 2.91 µM, Cc1sc2ncnc(SCc3ccco3)c2c1C 2.91 µM, N/C(=N\OC(=O)c1cc(Cl)ccc1Cl)c1ccncc1 5.17 µM, O=C1C(=C2CCc3ccccc32)Cc2ccccc21 1.03 µM, O=C(/C=C/c1ccccc1Cl)Nn1cnc2ccccc2c1=O 2.91 µM, CCOC(=O)C(=Cc1ccccc1OC)C(=O)OCC 16.4 µM, CCN1CCN(c2sc(S(C)(=O)=O)nc2S(=O)(=O)c2ccc(Cl)cc2)CC1 14.6 µM, COc1ccc(Br)cc1/C=N/Nc1ccccn1 2.59 µM, Cc1cccc(N=C2NC(=O)S/C2=C\c2ccco2)c1 3.26 µM, c1ccc(-c2cc3c(ccc4nonc43)nn2)cc1 7.31 µM, O=S(=O)(c1ccc(F)cc1)c1snnc1-c1ccccc1 18.4 µM, O=c1cc(-c2ccccc2)oc2ccc(Cl)cc12 3.26 µM, O=C1S/C(=C\C=C\c2ccco2)C(=O)N1c1ccc(O)cc1 2.31 µM, CCn1c(NC(=O)c2cccs2)nc2ccccc21 5.17 µM, COc1c(C(=O)Nc2nnc(C3CC3)s2)csc1Cl 8.2 µM, O=[N+]([O-])c1cccc(N2Cc3ccccc3C2)c1 20.6 µM, [O-][n+]1onc2c3ccnnc3ccc21 10.3 µM, Fc1ccc2cc(-c3ccsc3)ncc2c1 7.31 µM, CCOc1ccccc1NC(=S)NC(=O)c1ccco1 10.3 µM, Cc1ccc([N+](=O)[O-])cc1NC(=O)c1ccc(C(C)(C)C)cc1 4.61 µM, COc1cccc(NC(=O)c2cc(Cl)nnc2Cl)c1 18.4 µM, Cc1cc(O)cc2c1C(=O)/C(=C/c1ccco1)O2 1.84 µM, N#C/C(=C(/O)c1ccco1)c1nc2ccccc2[nH]1 2.59 µM, N#C/C(=C(/O)c1ccco1)c1nc2ccccc2s1 1.64 µM and 2.06 µM, O=C(/C(C=Nc1ccc(F)cc1)=C(/O)c1ccco1)C(F)(F)F 20.6 µM, COc1ccc(O)c(-c2cc(-c3ccc(F)cc3)n[nH]2)c1 7.31 µM, N#C/C(=C\c1ccccc1[N+](=O)[O-])c1nc(C2CC2)cs1 11.6 µM, Clc1cc(Cl)cc(Nc2ncnc(-n3cccc3)n2)c1 2.59 µM, CCn1c(/C=C/c2ccccc2[N+](=O)[O-])nc2ccccc2c1=O 3.66 µM, O=C(c1ccc(S(=O)(=O)Cc2cc(F)ccc2F)c([N+](=O)[O-])c1)N1CCCC1 7.31 µM, Nc1ccc2c(c1)Cc1c(F)cccc1-2 18.4 µM, COc1ccccc1NC(=O)/C(C#N)=C/c1cccn1C 20.6 µM, CCCc1c(C(=O)N/N=C/c2cccs2)nnn1-c1nonc1N 4.11 µM, CCC/C(=N\NC(=O)c1ccco1)c1ccc(Cl)s1 5.17 µM, Nc1nonc1N/N=C/c1c(O)ccc2ccccc12 6.51 µM, O=C(Nc1cccc([N+](=O)[O-])c1)Nc1cccs1 18.4 µM, CN1CCCC1CCNc1ccc2c(=O)c3ccccc3oc2c1 (configuration not stated) 2.06 µM, N#C/C(=C\c1cccc([N+](=O)[O-])c1)c1ccccn1 4.61 µM, COc1cccc(C(=O)Oc2ccccc2/C=C\C(=O)c2cc3ccccc3o2)c1 3.66 µM, CCc1ccc(/C=C/c2c([N+](=O)[O-])c(=O)n(C)c(=O)n2C)cc1 11.6 µM, Oc1ccccc1C1CC(c2cccs2)=NC(c2ccc(Cl)cc2)N1 (configuration not stated) 13 µM, O=c1c2ccccc2oc2cc(Br)ccc12 2.59 µM

activation, inactive:
O=C(c1ccco1)c1cn(CC(=O)N2CCCc3ccccc32)c2ccccc12 7.56%, N#CC1=C(N)Oc2c(ccc3ccccc23)C1c1ccsc1 (configuration not stated) 23.4%
